The values below come from PubChem BioAssay AID1347165 (National Center for Advancing Translational Sciences (NCATS), 2019).

Hit rate of the full screen: of about 220,000 compounds, about 5,700 (2.6%) were called active. A call without a number means that no potency is given here. Not shown: some 18% with an inconclusive outcome. The call rests on the fitted dose curve; in most records, active means well fitted inhibition curve with a large enough effect; inconclusive means small, poorly fitted or top-dose-only effect; inactive means no such curve, though single readings can be large or run the other way. Only a selection was taken, and actives are over-represented in it overall.
Potency means the concentration at half of the fitted maximal effect.

The target in the test is Lysine-specific demethylase 5B (Homo sapiens) (UniProt Q9UGL1). As to the kind of experiment: Primary screen for KDM5B Histone Demethylases FDH-coupled qHTS. Further: nearly all actives have a fitted effect of over 70% in size. The note with it: FDH-coupled NADH fluorescence (FDH is formaldehyde dehydrogenase); series mostly up to 57.7 µM. An outline of the steps: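 Measured: NADH fluorescence change, 30 min, RT. System: KDM5BΔAP 200 nM final, H3K4me3 peptide, α-KG, Fe(II), ascorbate, NAD⁺ plus FDH, pH 7.5 HEPES. Compounds: titrated, 10 min pre-incubation with enzyme.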
Chain of Lysine-specific demethylase 5B (Homo sapiens) (Q9UGL1 whole entry, looked up): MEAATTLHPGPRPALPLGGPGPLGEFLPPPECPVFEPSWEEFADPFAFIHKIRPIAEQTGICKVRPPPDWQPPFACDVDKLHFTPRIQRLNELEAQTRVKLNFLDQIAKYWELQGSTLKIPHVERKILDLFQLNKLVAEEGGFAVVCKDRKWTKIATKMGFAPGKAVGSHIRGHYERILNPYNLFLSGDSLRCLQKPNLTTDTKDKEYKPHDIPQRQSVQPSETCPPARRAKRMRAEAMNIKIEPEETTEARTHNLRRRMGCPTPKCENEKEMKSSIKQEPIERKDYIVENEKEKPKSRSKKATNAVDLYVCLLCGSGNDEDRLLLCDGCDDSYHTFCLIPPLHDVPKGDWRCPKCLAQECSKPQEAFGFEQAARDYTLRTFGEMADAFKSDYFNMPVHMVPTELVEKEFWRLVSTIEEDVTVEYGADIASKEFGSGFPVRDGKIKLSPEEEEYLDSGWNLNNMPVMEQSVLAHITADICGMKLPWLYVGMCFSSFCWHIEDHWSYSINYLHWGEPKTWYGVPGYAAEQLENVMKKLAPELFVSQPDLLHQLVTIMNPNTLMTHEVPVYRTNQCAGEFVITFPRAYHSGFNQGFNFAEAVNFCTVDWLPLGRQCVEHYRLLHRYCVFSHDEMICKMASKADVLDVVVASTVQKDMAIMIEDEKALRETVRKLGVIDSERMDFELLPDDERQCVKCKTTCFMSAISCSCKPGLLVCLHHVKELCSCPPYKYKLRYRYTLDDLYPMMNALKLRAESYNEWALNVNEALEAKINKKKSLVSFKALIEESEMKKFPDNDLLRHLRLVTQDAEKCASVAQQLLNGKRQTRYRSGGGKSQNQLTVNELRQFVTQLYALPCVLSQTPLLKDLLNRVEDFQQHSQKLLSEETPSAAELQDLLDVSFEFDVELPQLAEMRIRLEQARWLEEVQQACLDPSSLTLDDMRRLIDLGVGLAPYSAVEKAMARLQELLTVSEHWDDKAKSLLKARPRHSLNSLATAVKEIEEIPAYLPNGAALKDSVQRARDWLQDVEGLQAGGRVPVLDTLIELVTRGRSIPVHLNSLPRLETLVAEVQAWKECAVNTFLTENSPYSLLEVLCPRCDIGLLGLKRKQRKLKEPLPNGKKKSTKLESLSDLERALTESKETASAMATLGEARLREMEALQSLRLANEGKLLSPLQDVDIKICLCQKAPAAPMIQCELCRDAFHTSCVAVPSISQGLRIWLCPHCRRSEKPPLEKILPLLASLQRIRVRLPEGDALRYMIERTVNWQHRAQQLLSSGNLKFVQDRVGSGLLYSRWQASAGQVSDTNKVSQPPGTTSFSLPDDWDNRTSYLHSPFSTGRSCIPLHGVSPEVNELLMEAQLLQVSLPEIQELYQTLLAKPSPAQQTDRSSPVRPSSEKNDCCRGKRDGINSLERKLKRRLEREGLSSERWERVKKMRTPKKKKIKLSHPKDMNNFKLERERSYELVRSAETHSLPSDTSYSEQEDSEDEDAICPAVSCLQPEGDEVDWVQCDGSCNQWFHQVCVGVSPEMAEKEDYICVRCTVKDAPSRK
On the technique in general: In qHTS, concentration-response curves come from the screen itself.
On to `CC(OC(=O)CCCc1c[nH]c2ccccc12)C(=O)NC(N)=O` (stereo unspecified), for which the Potency result was “inactive”.

`O=C(O)CCn1ncc2cc(OC3CCN(C(=O)C4CCCC4)CC3)ccc21`: the Potency result is “inactive”.

For the compound `O=C(NCCc1c[nH]c2ccc(Cl)cc12)c1ccccc1`, the Potency result was “inactive”.

For `CCOC(=O)CN(CCOC)C(=O)CCCc1ccccc1`, the Potency entry is “inactive”.

On to `CC1=NS(=O)(=O)N(Cc2ccccc2)C=C1C(=O)OCc1noc(C)n1`, for which the Potency entry is “inactive”.

As for `CCCS(=O)(=O)N1CCC2(CC1)C(OC)C(=O)N2CC1CC1` (stereo unspecified), the Potency entry was “inactive”.

For the compound `COc1cccc(-c2ncc3c(n2)OCCN(Cc2ccc(F)cc2F)C3=O)c1OC`, the Potency entry was “inactive”.

As for `CNC(=O)[C@@H]1CN(C(=O)c2n[nH]c3ccccc23)C[C@H]1COC`, the Potency result is “inactive”.

For the compound `O=C(c1ccc2cc[nH]c2c1)N1CCN(Cc2cnc[nH]2)CC(O)C1` (stereo unspecified), the Potency is 25.1 µM (active).

Consider `O=c1cc(-c2ccccn2)oc2c(-c3ccccc3F)nccc12`, for which the Potency was 17.8 µM (active).

In the case of `CN(C(=O)Cn1nc(Cc2cccnc2)c2ccccc2c1=O)c1ccccc1Cl`, the Potency result was “inactive”.

For the compound `CC(C)n1nc(C(=O)Nc2ccc(Nc3ccccc3)cc2)c2ccccc2c1=O`, the Potency entry is “inactive”.

`Cc1nnc(-c2cc(-c3ccccc3)ccn2)n1CCc1ccccc1`: the Potency entry is “inactive”.

Take `CC(C)NC(=O)NCC1Cn2cccc2C(=O)N1Cc1ccccc1` (stereo unspecified): the Potency entry was “inactive”.

Take `O=C(Nc1ccc(-c2nnc3n2CCCC3)cc1)c1ccccn1`: the Potency result is “inactive”.

As to `O=C1NC2(CCN(C(=O)c3ccccc3)C2)COc2ccccc21` (stereo unspecified), the Potency entry is “inactive”.

In the case of `Fc1ccc(N2CCCN(CC3[C@H]4CNC[C@@H]34)CC2)cc1` (stereo partly specified), the Potency result is “inactive”.

In the case of `CCN(CC)Cc1ccc(CNC(=O)C2CCN(c3nc4ccccc4o3)CC2)cc1`, the Potency result is “inactive”.

Consider `NC(=O)c1cccc(-c2ncc3c(n2)OCCN(CC2CC2)C3=O)c1`, for which the Potency entry was “inactive”.

Regarding `COC(=O)c1ccc(C(=O)OCc2nc(N)c3ccccc3n2)cc1`, the Potency result is “inactive”.

On to `O=C(NCc1ccc(CN2CCCCC2)cc1)c1cc2ccccc2oc1=O`, for which the Potency result was “inactive”.

For the compound `NC(=O)c1ccc(NC(=O)C2(Cc3nc4ccccc4s3)CCCCC2)cc1`, the Potency entry is “inactive”.

As to `COc1ccc(Nc2cc3c(nc2-c2ccccc2)nc(C(=O)NCCN(C)C)n3C)cn1`, the Potency is 31.6 µM (active).

As for `O=C1NC[C@@H](CCC(=O)N2CCN(c3ccccn3)CC2)N2C[C@@H](NCc3ccccc3)C[C@@H]12`, the Potency was 31.6 µM (active).

As to `COc1ccc(CN2CCc3ncc(C(=O)NCCOc4ccccc4)n3CC2)cn1`, the Potency entry was “inactive”.

In the case of `COc1ccc(CN2C[C@H](O)C[C@H]2c2nc(-c3ccc4c(c3)OCO4)no2)c(OC)c1OC`, the Potency entry was “inactive”.

`O=C(c1cnc(N2CCCCC2)c2ccccc12)N1CCN(c2ccccn2)CC1`: the Potency result is “inactive”.

Regarding `COc1ccc(OC)c(CC(C(=O)Nc2ccc(F)cc2)c2nn[nH]n2)c1` (stereo unspecified), the Potency entry is “inactive”.

Turning to `CONC(=O)Cc1ccc(OC)cc1`, the Potency result was “inactive”.

As to `CN1C[C@]2(C=C3CCCCC3n3c(=O)n(-c4ccccc4)c(=O)n32)N=C1NC(=O)c1ccccc1` (stereo partly specified), the Potency entry was “inactive”.

With `Cc1noc(C)c1-c1cnc2[nH]cc(CC(=O)N3CCOCC3)c2c1`, the Potency was 35.5 µM (active).

Turning to `Cc1cc(CNC(=O)c2ccc(-c3ccccc3Cl)o2)n(C)n1`, the Potency is 20 µM (active).

With `Cc1nc(-c2cn(C3CCCN(C(=O)c4cccs4)C3)nn2)no1` (stereo unspecified), the Potency result is “inactive”.

For the compound `Cc1ccc(C)c(-c2cc3c(=O)n(CCNC(=O)c4ccncc4)ccn3n2)c1`, the Potency entry is “inactive”.

Take `O=C(CCc1cccs1)N(CC1CCOC1)C1CC1` (stereo unspecified): the Potency result is “inactive”.

Regarding `CCc1ccc(CCC(=O)NC)cc1`, the Potency entry is “inactive”.

For `COc1cc(CNC(=O)Cc2ccc(OC)c(OC)c2)ccn1`, the Potency entry is “inactive”.

For `Cc1nc2c(c(NC3CC3)n1)CCN(C(=O)CCc1cccnc1)CC2`, the Potency entry is “inactive”.

In the case of `CSCC[C@H](NC(=O)CSc1cc(Cl)ccc1Cl)c1nc2ccccc2[nH]1`, the Potency entry was “inactive”.

Regarding `COc1ccccc1-c1[nH]nc2ncc(-c3cccc(CO)c3)nc12`, the Potency was 39.8 µM (active).

On to `Cn1ncc2c(C(=O)NCc3cccnc3)cc(C(C)(C)C)nc21`, for which the Potency was 100 µM (active).

Consider `COc1cccc(CNC(=O)N2CCCC3(C2)Nc2cccnc2NC3=NC2CCCC2)c1` (stereo unspecified), for which the Potency was 28.2 µM (active).

In the case of `Cc1ccnc(N2CCCC(C(=O)NC3CC3)C2)n1` (stereo unspecified), the Potency result was “inactive”.

With `Cc1ccc(C)n1-c1nnc(N2CCC(C(=O)NCc3ccccc3Cl)CC2)s1`, the Potency result was “inactive”.

On to `Oc1ccc(-c2ccc(-c3nc(CCc4ccccc4)no3)cn2)cc1`, for which the Potency is 25.1 µM (active).

`CSc1ccccc1NC(=O)c1ccc(C)c(C)c1`: the Potency result is “inactive”.

Take `Cc1ccccc1NC(=O)CN1C(=O)C(C)(C)c2ccccc21`: the Potency entry was “inactive”.

For the compound `COC(=O)[C@@H]1Cc2c([nH]c3ccccc23)[C@H]2C[C@@H](NCCN3CCOCC3)C[C@@H](c3ccccc3F)N21`, the Potency was 17.8 µM (active).

For the compound `COCCN1C(=O)c2cccn2CC1CNC(=O)c1cc2ccccc2[nH]1` (stereo unspecified), the Potency is 28.2 µM (active).

Turning to `Cc1nc(C(=O)N2CC[C@H](N3CCN(C)CC3)[C@H](CCCO)C2)cs1`, the Potency entry was “inactive”.

For `COc1ccc2c(C)c(CC(=O)NCc3ccco3)c(=O)oc2c1`, the Potency entry is “inactive”.

Take `Cc1ccc2[nH]c(=O)c(COC(=O)c3ccccn3)cc2c1`: the Potency entry is “inactive”.

In the case of `COc1ccc(-c2[nH]ncc2CN2CCCC(C(=O)NCc3ccccc3)CCNC(=O)CC2)cc1` (stereo unspecified), the Potency result is “inactive”.

Turning to `Cc1cc(S(=O)(=O)c2cc3cc(F)cc(F)c3oc2=O)ccc1F`, the Potency entry is “inactive”.

In the case of `CC(C)NC(=O)NC(=O)CSc1nc(-c2ccco2)nc2ccccc12`, the Potency result is “inactive”.

In the case of `COCc1nnc(NC(=O)C2c3ccccc3C(=O)N(C3CCCC3)C23CCCC3)s1` (stereo unspecified), the Potency result was “inactive”.

With `CCOc1cc(CNc2nn[nH]n2)ccc1OCc1ccccc1Cl`, the Potency result was “inactive”.

On to `Fc1ccc(-c2cc(NC3CCCC3)nc3[nH]ccc23)nc1`, for which the Potency is 31.6 µM (active).

Consider `Cc1c(-c2ccccc2)nc2ccccc2c1C(=O)OCC(N)=O`, for which the Potency result was “inactive”.

Regarding `Cc1ccccc1N(C)C1CN(Cc2cccc3ccccc23)C1`, the Potency result is “inactive”.

As for `COP(=O)(OC)c1nc(-c2cccs2)oc1NCc1ccc(C)cc1`, the Potency entry was “inactive”.

With `COC(=O)c1cccc(N(CC(=O)NCC2CCCO2)C(=O)CCC(=O)Nc2cc(C)on2)c1` (stereo unspecified), the Potency result was “inactive”.

`Cc1ccc(-n2nnnc2C2(Nc3ccccc3)CCCC2)cc1`: the Potency result was “inactive”.

For the compound `Cc1ccc(C)c(N2CCN(C(=O)Cn3nc(C)c4sc5ccccc5c4c3=O)CC2)c1`, the Potency result is “inactive”.

On to `O=C(c1ccc(F)cc1)N1CCN(c2cc(-c3ccc(F)cc3)[nH]n2)CC1`, for which the Potency result is “inactive”.

`Cc1nc2cc(C(=O)Nc3ccc(N(C)C)cc3)ccc2n1-c1ccccc1`: the Potency entry is “inactive”.

With `Cc1c(C(=O)NCCN(C)C)oc2ccc(S(=O)(=O)N3CCCC3)cc12`, the Potency entry is “inactive”.

On to `COc1ccc(-c2cc(N3CCC(NC(=O)c4ccc5c(c4)OCO5)CC3)n[nH]2)cc1`, for which the Potency result is “inactive”.

Consider `Cn1cc(-c2cnc3n[nH]c(-c4ccccc4)c3n2)cn1`, for which the Potency is 35.5 µM (active).

Consider `O=C(NCc1ccc(Cl)cc1)c1cc(-c2ccc[nH]2)n[nH]1`, for which the Potency entry was “inactive”.

`CC1(C)CC(=O)C2=C(C1)OC(N)=C(C#N)C2c1ccc(C(F)(F)F)cc1` (stereo unspecified): the Potency entry was “inactive”.

For `O=C1Nc2ccccc2CC12CCN(CC1CC1)C2` (stereo unspecified), the Potency result is “inactive”.

Regarding `CCc1noc(-c2cccn3c(CNC(=O)C(CC)c4ccccc4)nnc23)n1` (stereo unspecified), the Potency was 28.2 µM (active).

For the compound `COc1ccc(C(=O)NCc2nnc3cc(-c4nc(C)no4)ccn23)cc1`, the Potency was 25.1 µM (active).

For `N#Cc1cccc(CN2C[C@H](O)C[C@H]2c2nc(-c3ccccn3)no2)c1`, the Potency result was “inactive”.

Take `O=C(c1cc(-c2ccc(Cl)s2)nc2ccccc12)N1CCOCC1`: the Potency result is “inactive”.

For the compound `O=C(NCc1nnc2ccccn12)C1NCCc2[nH]cnc21` (stereo unspecified), the Potency result is “inactive”.

Consider `Cc1cccc(C)c1NC(=O)CSc1nc(C)c(C)o1`, for which the Potency result was “inactive”.

`CC(C)C1=C/C(=C/c2ccccc2)C(C)/C(=C/c2ccccc2)C1=O` (stereo unspecified): the Potency result was “inactive”.

Take `Cc1ccc(CN2CCOc3cc([S+](=O)([O-])N(C)C)ccc3C2)c(F)c1`: the Potency result was “inactive”.

In the case of `CC(=O)N1CCN(Cc2cc(F)ccc2Cl)CC(O)C1` (stereo unspecified), the Potency result is “inactive”.

For `c1cc(N2CCOCC2)ccc1-c1cc(-c2cn[nH]c2)c2cncn2c1`, the Potency is 28.2 µM (active).

Turning to `O=C(Nc1cccc(C(F)(F)F)c1)O[C@@H]1CO[C@H]2[C@@H]1OC[C@@H]2Nc1nccc(-c2ccc3c(c2)OCO3)n1`, the Potency was 31.6 µM (active).

For `Cc1ccc(CCC(=O)NCc2cccnc2)cc1`, the Potency result was “inactive”.

With `COc1ccc(-n2cnc3cc(C(=O)NC4CCCC4)ccc32)cc1`, the Potency result was “inactive”.

For the compound `N#Cc1cccc(Cn2c(=O)c3c(ncn3C3CCCC3)n(Cc3ccccc3)c2=O)c1`, the Potency entry was “inactive”.

Turning to `CN(C)C[C@@H]1CN(c2ncccn2)C[C@H]1NC(=O)Cc1ccccc1Cl`, the Potency was 22.4 µM (active).

Consider `CCc1nc2nccc(-c3ccco3)n2n1`, for which the Potency was 28.2 µM (active).

On to `CCCn1c(=O)n(CC(=O)Nc2ccc(C)c(F)c2)c(=O)c2c1nc(C)n2CCOC`, for which the Potency result was “inactive”.

Turning to `O=C(NCC1CC1)c1nc2c(o1)CCN(Cc1cccc(F)c1F)CC2`, the Potency result is “inactive”.

On to `CC1CCCC(NC(=O)c2ccccc2)C1C` (stereo unspecified), for which the Potency entry is “inactive”.

Turning to `COc1ccccc1C(=O)N1CCCC2(C1)Nc1cccnc1NC2=NCc1ccccc1` (stereo unspecified), the Potency is 28.2 µM (active).

Turning to `O=C(c1ccoc1)N1CCC(Oc2ncccc2C(=O)N2CCOCC2)C1` (stereo unspecified), the Potency result is “inactive”.

As to `COc1ccc(-c2ncc3c(n2)OCCN(CC2CC2)C3=O)cc1`, the Potency was 35.5 µM (active).

For `COc1ccc(-c2noc3ncnc(N4CCC(C(=O)NCCN5CCCCC5)CC4)c23)cc1`, the Potency entry was “inactive”.

Consider `CNc1ncc(C(=O)N[C@@H]2COCC[C@@H]2OCc2c(C)noc2C)cn1`, for which the Potency was 28.2 µM (active).

As for `O=C(NCc1ccc(Cl)nc1)c1c[nH]c2cccnc12`, the Potency result was “inactive”.

For the compound `Cc1ccc(N(CC(=O)NC2CCCCCCC2)S(=O)(=O)N(C)C)cc1`, the Potency entry is “inactive”.

Consider `N#Cc1c(N)n[nH]c1CCCNc1nc(-c2ccncc2)nc2ccccc12`, for which the Potency result was “inactive”.

As for `O=C(NCC1CC1)c1nc2c(o1)CCN(CCc1ccccc1)CC2`, the Potency entry is “inactive”.

In the case of `CCn1c(=O)c2ccccc2n(CC(=O)Nc2ccccc2C(F)(F)F)c1=O`, the Potency entry is “inactive”.

With `CC(C)CC(=O)N1CCCN(c2nnc3ccccn23)CC1`, the Potency is 25.1 µM (active).

In the case of `Cc1cc(NC(=O)CSc2nc(=O)cc(N)n2-c2ccc(F)cc2)no1`, the Potency entry was “inactive”.

For `CCOC(=O)C1CCN(C(=O)c2ccc(-c3ccc(N4CCCCCC4)nc3)cc2)CC1`, the Potency was 15.8 µM (active).

`COCC1CN(C(C)=O)CC12CCN(C(=O)NCc1cccc(OC)c1)CC2` (stereo unspecified): the Potency result is “inactive”.

Consider `Cc1oc2ccn(Cc3ccccc3F)c(=O)c2c1C(=O)NCCCN1CCCCC1C` (stereo unspecified), for which the Potency entry was “inactive”.
